The values that follow come from the supplement of paper PMC6555819.

Common to all, as to assay: PBM binding z-score (relative to random genomic background probes); higher = stronger binding; sequences stand for … in GC…GCGATTGACAGCGTAGAATGAAGG
The test system of test [1] is LXRa:RXRa (NR concentration 270 nM, RXRa partner concentration 90 nM). In short, it runs like this: (§1)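 Binding z-scores take random background probes as their reference. They come from custom Agilent 4×180K protein-binding microarrays incubated 1 h with ligand-free nuclear receptor dimers, with antibodies against each partner (one per run) detecting binding. Scanned fluorescence was regression-normalized.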

The test system of test [2] is LXRa homodimer (NR concentration 270 nM). Put shortly: as §1
In test [3] the test system is LXRb homodimer (NR concentration 270 nM). Put shortly:
as §1

In test [4] the test system is PPARa:RXRa (NR concentration 270 nM, RXRa partner concentration 90 nM). In short, it runs like this: as §1
Test [5] concerns PPARg:RXRa 270nM:90nM, anti-RXR (NR concentration 270 nM, RXRa partner concentration 90 nM). In short, it runs like this: as §1
In test [6] the test system is PPARg:RXRa 30nM:10nM, anti-RXR (NR concentration 30 nM, RXRa partner concentration 10 nM). Put shortly: as §1
Test [7] has as its system PPARg:RXRa 90nM:30nM, anti-RXR (NR concentration 90 nM, RXRa partner concentration 30 nM). In short, it runs like this:
as §1

Test [8] has as its system PPARg:RXRa DBDmut IVT, anti-RXR (DBD mutation: RXRa K156A/R161A, NR concentration 270 nM, RXRa partner concentration 90 nM). Put shortly:
as §1

Test [9] concerns PPARg:RXRa IVT, anti-PPARg (NR concentration 270 nM, RXRa partner concentration 90 nM). Put shortly: as §1
Test [10] has as its system PPARg DBDmut:RXRa IVT, anti-PPARg (DBD mutation: PPARg1 K132A/R137A, NR concentration 270 nM, RXRa partner concentration 90 nM). Put shortly:
as §1

The subject of test [11] is PPARg DBDmut IVT, anti-PPARg (DBD mutation: PPARg1 K132A/R137A, NR concentration 270 nM). Put shortly: as §1
The subject of test [12] is PPARg homodimer (NR concentration 180 nM). Put shortly:
as §1

The subject of test [13] is PXR:RXRa (NR concentration 270 nM, RXRa partner concentration 90 nM). Put shortly:
as §1

In test [14] the test system is PXR homodimer (NR concentration 270 nM). In short, it runs like this: as §1
The subject of test [15] is RARa:RXR (NR concentration 270 nM, RXRa partner concentration 90 nM). Put shortly: as §1
Test [16] relates to RARa homodimer (NR concentration 270 nM). In short, it runs like this: as §1
Test [17] concerns RARb:RXRa (NR concentration 270 nM, RXRa partner concentration 90 nM). In short, it runs like this:
as §1

For test [18], the system named is RARb homodimer (NR concentration 270 nM). In short, it runs like this:
as §1

Test [19] concerns PPARg:RXRa (NR concentration 180 nM, RXRa partner concentration 90 nM). Put shortly: as §1

For the sequence CGTCCAAGGACAATGCTAGGTCAGTGAAAGCATT, the PBM binding z-score in test [1] is 0.187; in test [2], 0.593; in test [3], -0.885; in test [4], 0.16; in test [5], -0.429; in test [6], -0.602. Also, the PBM binding z-score in [7] was -0.31; in [8], 0.442; in test [9], 0.25; in [10], -1.55; in [11], -0.865; in test [12] it was 0.328. Moreover, the PBM binding z-score is 0.242 in test [13]; 0.0712 in test [14]; 0.502 in test [15]; -0.127 in test [16]; 2.03 in [17]; 2.48 in test [18].
With TTGCCAAGGTGAAAGGTCGTTGATGCACGCCTTG, the PBM binding z-score in test [1] was 3.11; in test [2], -0.0355; in [3] it was -0.723; in test [4], 5.16; in [19], 8.02; in test [5], 7.51. Further, the PBM binding z-score in [6] is 6.32; in [7], 8.1; in [8] it was 1.69; in [9], 4.55; in [10], -0.0211; in test [11], -0.745. For the same sequence, the PBM binding z-score in [12] was 1.54; in [13] it was 4; in test [14] it was -0.137; in test [15], 5.68; in test [16] it was -0.379; in [17], 3.06. Besides, the PBM binding z-score in test [18] came out at 2.56.
For the sequence CGAACAAGGTCACCAGGACAGTGAAGAGGTTGGA, the PBM binding z-score came to 5.26 in test [1]; 0.443 in [2]; 0.736 in test [3]; 6.12 in test [4]; 7.8 in test [19]; 7.38 in test [5]. The PBM binding z-score was 3.87 in test [6]; 6.13 in [7]; 5.38 in test [8]; 6.18 in [9]; 1.95 in test [11]; 4.85 in test [12]. For the same sequence, the PBM binding z-score in test [13] was 4.68; in test [14], 1.1; in test [15] it was 5.71; in test [16], 3.06; in test [17], 5.3; in [18], 4.07.
Regarding CCAACTAGGTCAAAGGACAGTGAAAGGCGACGTA, the PBM binding z-score in test [1] was found to be 2.56; in [2], 0.453; in test [3], 0.227; in test [4], 5.08; in test [19], 9.64; in test [5], 8.24. Further, the PBM binding z-score is 6.76 in test [6]; 8.84 in test [7]; 7.57 in test [8]; 7.88 in test [9]; 0.729 in test [11]; 1.68 in test [12]. The PBM binding z-score in test [13] was 1.09; in test [14], 0.436; in test [15], 2.36; in [16], 0.964; in test [17], 4.07; in test [18], 3.15.
Consider CCTCGGAGGACAGAAGGTCAAAGCTGTCCGCTTT, for which the PBM binding z-score is 4.02 in test [1]; 1.82 in test [2]; -0.421 in test [3]; 3.67 in test [4]; 0.66 in [19]; 2.18 in test [5]. Moreover, the PBM binding z-score in test [6] is -0.0409; in test [7], 1.41; in test [8] it was 0.187; in test [9], 0.662; in [10], -1.42; in [11] it was -2.33. Besides, the PBM binding z-score came to 2.07 in [12]; 3.39 in test [13]; 0.288 in test [14]; 0.206 in test [16]; 3.74 in test [17]; 4.26 in test [18].
For the sequence TGAATGAGGTTAAATATCAGGGAACGTGGCGTCG, the PBM binding z-score was 2.5 in test [1]; -0.0698 in test [2]; 0.686 in test [3]; 2.51 in test [19]; 3.17 in [5]; 1.45 in [6]. Besides, the PBM binding z-score turned out to be 2.46 in [7]; 2.43 in test [8]; 2.35 in test [9]; 0.916 in test [10]; 0.956 in test [11]; 0.766 in test [12]. In addition, the PBM binding z-score came to 1.35 in test [13]; 0.413 in test [14]; 1.91 in [15]; 0.347 in test [16]; 2.17 in test [17]; 0.735 in test [18].
On to CCGACTGGGGCAAGGTCACCATAACGCACAGCCA, for which the PBM binding z-score in test [1] was 2.82; in test [2], 0.471; in [3], -0.792; in [4], 4.2; in test [19] it was 4.78; in [5] it was 4.63. Moreover, the PBM binding z-score in test [6] was 2.12; in [7], 3.78; in [8] it was 3.03; in test [9], 4.62; in test [10], 0.00337; in test [11] it was -0.825. Further, the PBM binding z-score in test [12] turned out to be 2.64; in [13] it was 3.25; in [14], 0.544; in test [15], 3.76; in [16], 0.752; in [17], 4.25. This sequence also displayed a PBM binding z-score in test [18] of 4.23.
